This note sets out measurements from PubChem BioAssay.

Values joined by “and” are separate entries in the source; they are usually repeats but may differ in a detail not shown here. Identical values can stand only once. Values without a mark were called inactive. The rule behind the calls is not given here.

Chain of Pantothenate synthetase (Mycobacterium tuberculosis (strain ATCC 25618 / H37Rv)) (P9WIL5 whole entry, looked up): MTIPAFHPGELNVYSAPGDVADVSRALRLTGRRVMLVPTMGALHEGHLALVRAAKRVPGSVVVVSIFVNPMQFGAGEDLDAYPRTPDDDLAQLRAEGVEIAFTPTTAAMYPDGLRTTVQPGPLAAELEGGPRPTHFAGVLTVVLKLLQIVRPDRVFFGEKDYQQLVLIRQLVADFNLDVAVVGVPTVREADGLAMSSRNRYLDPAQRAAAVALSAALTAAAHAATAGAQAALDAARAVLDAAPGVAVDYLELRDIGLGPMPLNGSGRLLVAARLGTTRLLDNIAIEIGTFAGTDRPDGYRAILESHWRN

The assay has as its target Pantothenate synthetase (Mycobacterium tuberculosis (strain ATCC 25618 / H37Rv)) (UniProt P9WIL5). Nature of the assay: Coupled enzyme confirmation of inhibitors against recombinant Mtb PanC (AID 375).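 Note: 0% = full reaction with vehicle and 100% = no enzyme background.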 Conditions: coupled enzyme assay; at 10 µM, stronger effect = higher value.
As a reminder, the inhibition is the change of the read-out against control, counted positive when it falls. With `CCN1CCN(C(=O)c2ccc3c(=O)n(CCC4=CCCCC4)c(=O)[nH]c3c2)CC1`, the inhibition was 0%.

`Cc1ccccc1-c1nc(CN2CCC(C(=O)NCc3cccnc3)CC2)c(C)o1`: the inhibition was 0%.

`CCN(C(=O)Cc1c(C(=O)O)[nH]c2ccccc12)c1cc(OC)ccc1OC`: the inhibition was 0%.

`CCOC(=O)c1[nH]c(C)c(C(=O)NC)c1C`: the inhibition is 0%.

For `COc1ccccc1N1C(=O)c2ccccc2NC1c1ccncc1` (centres undefined), the inhibition was 3%.

`O=C(COc1ccccc1)N1CCN(c2ncnc3c2cnn3-c2ccccc2)CC1`: the inhibition is 0%.

Turning to `COc1cccc(-c2nc(-c3ccc(NC(=O)Cc4ccccc4OC)cc3)no2)c1`, the inhibition was 11%.

For `CS(=O)(=O)N(Cc1nc2sc3c(c2c(=O)[nH]1)CCCC3)C1CCCCC1`, the inhibition was 0%.

With `c1ccc(CN(CC2=NCCN2)c2ccccc2)cc1`, the inhibition was 0% and 2%.

With `CCC(CC)C(=O)NCCc1cc2ccc(C)cc2[nH]c1=O`, the inhibition was 0%.

For `CCc1nc2scc(-c3ccccc3)c2c(=O)n1N`, the inhibition is 5%.

Regarding `CCc1nnc(NC(=O)CN2CCN(c3ccccc3OC)CC2)s1`, the inhibition was 4%.

Turning to `CCCSc1nc2c(c(=O)[nH]c(=O)n2C)n1CCc1ccccc1`, the inhibition was 5%.

For `CCc1ccccc1NC(=O)CN(c1cccc(OC)c1)S(C)(=O)=O`, the inhibition was 7%.

Consider `CC(O)c1cc2c(cc1NC(=O)c1cnn3c1NC(c1ccco1)CC3C(F)(F)F)OCO2` (centres undefined), for which the inhibition is 0%.

Turning to `Cc1cc(C)cc(N(CC(=O)NC2CCC(C)CC2)S(=O)(=O)c2c(C)noc2C)c1` (centres undefined), the inhibition is 0%.

On to `Cc1ccc(NC(=O)Nc2ccc3c(c2)N(C)C(=O)CS3)nc1`, for which the inhibition was 5%.

As for `O=C1CN(C(=O)COC(=O)C23CC4CC(CC(O)(C4)C2)C3)c2ccccc2N1`, the inhibition was 19%.

Take `COC(=O)c1cc2oc(C)cc2n1CC(=O)Nc1ccc(C)c(C)c1`: the inhibition is 0%.

In the case of `CCC(C)(C(=O)NC1CCCCC1)N(Cc1ccco1)C(=O)c1ccc2c(c1)OCO2` (centres undefined), the inhibition is 0%.

`CCOC(=O)C1CCN(c2c(N3CCCCCC3)c(=O)c2=O)CC1`: the inhibition was 2%.

As for `Cc1ccc(OCCC(=O)OCC(=O)C(C)(C)C)cc1`, the inhibition was 8%.

On to `CN(C)CCCC1(c2ccc(F)cc2)OCc2cc(C#N)ccc21` (centres undefined), for which the inhibition is 0%.

For the compound `COCCCNC(=O)c1ccc2c(c1)OCO2`, the inhibition is 1%.

On to `Nc1cc(-c2ccc(Br)cc2)nn1S(=O)(=O)c1ccccc1`, for which the inhibition was 2%.

Turning to `Oc1c(Cl)cc(Cl)cc1CNc1ccc(Br)cn1`, the inhibition is 4%.

`COc1ccc2nc(NC(=O)c3ccoc3C)sc2c1`: the inhibition is 0%.

For the compound `Nc1nnc(-c2cn(-c3ccccc3)nc2-c2ccccc2)o1`, the inhibition was 0%.

Turning to `Cc1ccc(N2CCN(C(=O)c3ccccc3)CC2)c(C)c1`, the inhibition is 1%.

In the case of `CC(NC(=O)NCCCC(=O)O)(C(F)(F)F)C(F)(F)F`, the inhibition is 0%.

For `OC(CCCN1CCC(O)(c2ccc(Cl)cc2)CC1)c1ccc(F)cc1` (centres undefined), the inhibition was 5%.

Turning to `COC(=O)c1cc(Br)c(=O)n(CCc2ccc(F)cc2)c1`, the inhibition is 0%.

Regarding `CCOC(=O)C1CCN(Cc2ccc(C(=O)OC)cc2)CC1`, the inhibition was 1%.

For `CCN(CC)c1ccc2c(c1)C(=O)N(C)C2=O`, the inhibition was 7%.

On to `Cn1cnnc1SCC(=O)Nc1ccccc1Sc1ccccc1`, for which the inhibition is 7%.

For the compound `O=C1CN(c2ccccc2F)C(=O)CN1c1ccccc1F`, the inhibition is 0%.

As to `COC(=O)c1c(C)oc2ccc(NS(=O)(=O)c3cccs3)cc12`, the inhibition was 0%.

For the compound `COc1cc(S(=O)(=O)NC2CCCCC2)ccc1Cl`, the inhibition was 1%.

Turning to `O=S(=O)(Nc1ccccn1)c1ccc(Oc2ccccc2)cc1`, the inhibition was 1%.
